Compounds with a hit are over-represented: about 2.4% of the library has one in this group of screens.
CHRM1 PAM = positive allosteric modulators of human M1 muscarinic receptor; P11229; CHO-K1 hM1, Fluo-8 calcium fluorescence, ACh EC20; 0% = ACh EC20, 100% = maximal ACh; activation, % at 3 µM; 360,000 compounds, 0.088% hits; AID 588819; in the data active = activation above about 19%, passing the limit was not always enough
Target sequence (P11229 whole entry, looked up): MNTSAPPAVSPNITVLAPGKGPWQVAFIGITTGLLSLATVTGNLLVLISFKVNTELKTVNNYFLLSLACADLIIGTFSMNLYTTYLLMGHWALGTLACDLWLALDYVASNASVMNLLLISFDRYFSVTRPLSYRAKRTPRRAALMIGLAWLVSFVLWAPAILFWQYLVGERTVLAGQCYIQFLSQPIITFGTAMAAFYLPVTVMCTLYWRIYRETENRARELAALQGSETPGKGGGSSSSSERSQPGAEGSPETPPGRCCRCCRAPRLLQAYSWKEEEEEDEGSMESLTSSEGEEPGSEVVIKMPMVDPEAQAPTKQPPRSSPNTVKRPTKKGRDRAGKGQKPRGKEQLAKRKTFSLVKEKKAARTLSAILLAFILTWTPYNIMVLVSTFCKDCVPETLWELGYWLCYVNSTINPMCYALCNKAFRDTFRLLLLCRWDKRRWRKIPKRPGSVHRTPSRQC
CHO-K1 Ca ag = counter-screen for M1 agonists: effect in parental CHO-K1 cells. activation, % at 3 µM. AID 602248. 360,000 compounds, 0.48% hits. Fluo-8 calcium fluorescence; scaled to maximal ATP response, vehicle zero; in the data active = activation above about 15%;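 note: untransfected CHO-K1 host cells lacking M1 receptor as counterscreen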
CHO-K1 Ca PAM = M1 PAM counterscreen hit in parental CHO-K1 cells; AID 602247; 360,000 compounds, 0.02% hits; activation, % at 3 µM; ATP EC20, Fluo-8 calcium fluorescence; 0% at ATP EC20, 100% at ATP max;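 active = activation above the run cutoff, the mean activation of all test compounds plus 3 SD, cut at about 40% in these data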;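 note: peak over basal fluorescence ratio in a 140 s read after ATP addition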
M1 antag = antagonists of human M1 muscarinic receptor. CHO-K1 hM1, Fluo-8 calcium fluorescence, ACh EC80 antagonist. AID 588852. inhibition, % at 3 µM. 360,000 compounds, 1.3% hits;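 active = percent inhibition above its own plate's cutoff, namely the mean of that plate's compound wells plus 3 SD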;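 note: peak over basal fluorescence ratio during 140 s after agonist addition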
CHO-K1 Ca antag = nonselective inhibitor or artifact in parental CHO-K1 cells; inhibition, % at 3 µM; 360,000 compounds, 0.6% hits; AID 602250; ATP-induced calcium, Fluo-8 fluorescence;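 active = inhibition above a per-plate cutoff, the plate's mean sample inhibition plus 3 SD, cut at about 24% in these data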
CHRM1 agonist = human M1 muscarinic receptor agonism; P11229; CHO-K1 hM1, Fluo-8 calcium fluorescence, agonist mode; 0% DMSO, 100% acetylcholine EC100; activation, % at 3 µM; 360,000 compounds, 0.33% hits;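 active = activation above the run's mean compound activation plus 3 SD, cut at about 16% in these data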;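 note: peak over basal fluorescence ratio within a 140 s kinetic read after compound addition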
Large screens that a line does not name were inactive.

CCN1C(=O)c2ccccc2S(=O)(=O)c2ccc(C(=O)NC(C)C)cc21	none
N#CC(=C(c1ccccc1)c1ccccc1)c1ccccc1	none
Cc1occc(=O)c1OCc1c(F)cccc1Cl	CHO-K1 Ca ag 16
O=C(Nc1nc2ccccc2[nH]1)C1CC1	none
Cc1cccc(C)c1-n1nnnc1C(c1cccc2ccccc12)N1CCN(C/C=C/c2ccccc2)CC1 (stereo not drawn)	none
O=C(/C=C/c1ccc(Cl)c(Cl)c1)NCCCn1ccnc1	none
COc1cc(C2C3=C(COC3=O)Oc3cc4c(cc32)OCO4)ccc1OC(C)=O (stereo not drawn)	none
COc1ccc(/C=N/NC(=O)CNc2n[nH]c(=O)[nH]c2=O)cc1OC	CHO-K1 Ca antag 27
O=C(COc1ccc(S(=O)(=O)N2CCOCC2)cc1)Nc1ccc(Br)cc1	none
COc1ccc(Cl)cc1NC(=O)NC(C)c1ccncc1 (stereo not drawn)	CHO-K1 Ca antag 29
CC(C)(C)c1ccc(OCc2ccc(C(=O)Nc3cccnc3)o2)cc1	none
COc1ccccc1C(=O)Nc1ccnn1C1CCN(CC2CC=CCC2)CC1 (stereo not drawn)	none
Cc1ccc(/C=C/C(=O)NCCCn2ccnc2)cc1	CHO-K1 Ca ag 17.8
COc1ccc2occ(C(=O)c3coc4ccc(O)c(CN(C)C)c34)c2c1	M1 antag 20.0
CCN(C(=O)c1cccs1)c1nc(-c2ccc(OC)cc2)cs1	none
O=C(C[C@@H]1C[C@@H]2c3cc(NC(=O)C4CCOCC4)ccc3O[C@@H]2[C@H](CO)O1)NCc1ccccn1	none
Cc1ccc2[nH]c(C(=O)N3CCOCC3)cc2c1	CHO-K1 Ca antag 25
CC(=O)C1=C(O)C(=O)N(c2ccccn2)C1c1cccc(F)c1 (stereo not drawn)	none
CC(C)(C)c1cc(C2=CSC3=NCCN23)cc(C(C)(C)C)c1O	M1 antag 36
O=C(NCC(=O)N(c1cccc(F)c1)C(C(=O)NC1CCCC1)c1cccnc1)c1ccco1 (stereo not drawn)	none
Cc1noc(C)c1S(=O)(=O)N(C)C[C@H]1Oc2ccc(NC(=O)Cc3ccccc3)cc2C(=O)N([C@H](C)CO)C[C@@H]1C	none
O=S(=O)(c1cc(C(F)(F)F)ccc1Cl)N1CCN(c2ncnc3ccccc23)CC1	M1 antag 39
c1ccc(CC2CCN(C3=Nc4cccc5cccc3c45)CC2)cc1	M1 antag 72
CC(C)n1nnnc1SCC(=O)N(C)C1CCS(=O)(=O)C1 (stereo not drawn)	none
C#CCN(C)CC/C=C1\c2ccccc2CSc2ccccc21	M1 antag 79
Cc1ccccc1COc1cccn2c(N(C)C(=O)CCC3CCCC3)c(C)nc12	M1 antag 39
COc1ccc(C(CNC(=O)Cc2cccs2)N(C)C)cc1 (stereo not drawn)	none
COc1cccc(NC(=S)NC(=O)Cc2ccc(Cl)cc2)c1	CHO-K1 Ca ag 23, CHRM1 agonist 37
COc1ccc(CCC(C)Nc2ccccc2F)cc1 (stereo not drawn)	none
COc1ccc2c(c1)N(C[C@H](C)CN(C)C)c1ccccc1S2	M1 antag 99.1
O=C1C2CC=CCC2C(=O)N1c1ccc(NCCc2ccccc2)c([N+](=O)[O-])c1 (stereo not drawn)	none
O=C(Nc1ccc(Cl)c(Cl)c1)O/N=C/c1ccncc1	CHO-K1 Ca antag 28
CC1SC(c2ccccc2)N(CC(O)c2ccc([N+](=O)[O-])cc2)C1=O (stereo not drawn)	CHO-K1 Ca antag 25
CCOc1ccc(C(C)NC(=O)C2CCC2)cc1 (stereo not drawn)	CHO-K1 Ca antag 24
CCc1nc2ccc(C(=O)Nc3cccc(OCC(=O)N(C)C)c3)cn2c1N(C)Cc1ccc(OC)cc1	none
O=C(Nc1c(Cl)cccc1Cl)Oc1cccc2cccnc12	none
CC(=O)c1ccc(NC(=O)Nc2cccc(Cl)c2)cc1	M1 antag 27.0, CHO-K1 Ca antag 34.1
CC(=O)c1cccc(NC(=S)NC(=O)Cc2ccc(Cl)cc2)c1	CHRM1 agonist 20.5
N=C1c2ccccc2CN1c1ccc(S(=O)(=O)N2CCCCC2)cc1	M1 antag 74
COc1ccc(OC)c(CCNC(=O)c2ccc3c(c2)N(Cc2ccccc2)CCS3)c1	none
CN(C)CCCN1C(=O)c2cccc3c(Br)ccc(c23)C1=O	none
CC1Cc2ccccc2N1S(=O)(=O)c1cccc(C(=O)NNC(=O)c2ccccc2F)c1 (stereo not drawn)	none
Cc1ccc(NS(=O)(=O)c2cc(Br)cnc2N)cc1C	M1 antag 99.5
CC(C(O)C12CC3CC(CC(C3)C1)C2)N1CCCCC1 (stereo not drawn)	M1 antag 59.5
O=C(c1ccc2c(c1)OCO2)C1CCCN(Cc2cccc(C(F)(F)F)c2)C1 (stereo not drawn)	M1 antag 63
COc1ccc(S(=O)(=O)N2CCOCC2)cc1NC(=O)c1ccc2c(c1)OCO2	none
COc1cc(NC(=O)c2cc3ccccc3cc2O)c(OC)cc1Cl	none
CCOC(=O)C1CCCN(CC(=O)Nc2cccc(C(C)=O)c2)C1 (stereo not drawn)	none
CN(CCO)CC(O)CN(c1ccccc1)c1ccccc1 (stereo not drawn)	none
Nc1c(C(=O)CSc2n[nH]c(-c3ccccc3Br)n2)c(=O)[nH]c(=O)n1C1CC1	none
CN(C)CC(O)COc1cc2ccccc2cc1C(=O)N1CCCCC1 (stereo not drawn)	M1 antag 33.3
COc1cccc(C(=O)OC2CCN(C)CC2)c1	CHO-K1 Ca antag 29
Cc1cc(C(=O)O)ccc1-c1ccc(/C=C2\SC(=O)N(CC(=O)Nc3ccc4c(c3)OCO4)C2=O)o1	CHO-K1 Ca antag 27.5
CC1CCC(C(=O)NC(C(=O)NCCc2ccc(S(N)(=O)=O)cc2)C(C)C)CC1 (stereo not drawn)	none
Cc1ccc(S(=O)(=O)NCCC(=O)N2CCC(C(N)=O)CC2)cc1C	CHRM1 PAM 23.5
COc1ccc(/C=C/CN2CCC(CO)(Cc3ccccc3Cl)CC2)cc1	M1 antag 30.6
Cc1ccc(-c2c(C(=O)N/N=C/c3ccsc3)nnn2-c2nonc2N)cc1	CHO-K1 Ca ag 17, CHRM1 agonist 41
CN(C)S(=O)(=O)N1CCC(Oc2cccc(C(=O)NCCC3=CCCCC3)c2)CC1	CHO-K1 Ca ag 16
CCOc1ccccc1N(CC(=O)N1CCC(C)CC1)S(=O)(=O)c1ccc(C)cc1	M1 antag 32
CC(C)Cn1c(SC(C)C(=O)NC2CC2)nnc1-c1ccccc1F (stereo not drawn)	none
Cc1cc(O)c(C=Nc2cccc(Cl)c2)c(=O)o1	none
COc1cc(CC(=O)N2CCN(S(=O)(=O)c3ccc(C(C)C)cc3)CC2)cc(OC)c1OC	none
COc1ccc(NC(=O)Nc2cccc3c2O[C@@H](CN(C)S(=O)(=O)c2cn(C)cn2)[C@@H](C)CN([C@H](C)CO)C3=O)cc1	none

Compound activity (PubChem)
